Our source for the inhibition values is PubChem BioAssay AID1259374 (The Scripps Research Institute Molecular Screening Center, 2018).

“And” between values parts separate entries of the source, which are not always exact repeats. Equal entries are not always repeated. The campaign covered roughly 650,000 compounds. About 5,900 (0.91%) were called active. What follows is part of a selection rich in actives, with near analogues and random picks from the rest. Values without a mark were called inactive. Cut-off read from the data, not from the text of the source: active = inhibition above about 50%; inactive = the rest.

Microphthalmia-associated transcription factor (Homo sapiens), sequence (O75030 whole entry, looked up): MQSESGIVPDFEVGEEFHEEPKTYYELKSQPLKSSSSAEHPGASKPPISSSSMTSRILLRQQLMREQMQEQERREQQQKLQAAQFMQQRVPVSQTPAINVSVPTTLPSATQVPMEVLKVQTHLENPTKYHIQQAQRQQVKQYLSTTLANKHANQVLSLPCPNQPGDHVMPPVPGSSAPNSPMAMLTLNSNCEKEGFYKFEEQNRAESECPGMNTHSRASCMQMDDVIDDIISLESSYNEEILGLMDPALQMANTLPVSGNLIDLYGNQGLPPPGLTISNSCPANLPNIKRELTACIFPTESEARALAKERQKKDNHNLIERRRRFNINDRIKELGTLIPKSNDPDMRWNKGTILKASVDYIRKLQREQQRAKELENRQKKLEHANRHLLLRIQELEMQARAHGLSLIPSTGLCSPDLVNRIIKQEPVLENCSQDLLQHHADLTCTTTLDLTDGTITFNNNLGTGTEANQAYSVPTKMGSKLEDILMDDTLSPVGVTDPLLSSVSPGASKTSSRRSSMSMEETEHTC

This assay has as its target Microphthalmia-associated transcription factor (Homo sapiens) (UniProt O75030). The assay is described as follows: MITF inhibitors, primary screen, biochemical, AlphaScreen, human (AID 1259374).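 Note: 0% = vehicle wells with protein.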 The following applies: AlphaScreen MITF homodimerization, bead proximity signal; at 2.6 µM; active compounds read high. On the technique in general: Alpha assays give light when donor and acceptor beads are brought close together.
A word on the inhibition: it is the relative decrease from the control value, in per cent. As to `CCOc1cc2c(cc1/C=C1/NC(=O)N(CC(=O)Nc3ccccc3C)C1=O)OCO2`, the inhibition was 12.6%.

With `Oc1c(C(Nc2ccccn2)c2cccnc2)ccc2cccnc12` (stereo unspecified), the inhibition was 58.1% (active). Next, `COc1cccc(/C=N\NC(=O)CN2CCN(C)CC2)c1`: -8.3%; `CCCS(=O)(=O)N1CCc2ccc(NC(=O)/C=C/c3ccco3)cc2C1`: 14.1%; `CCN1CCN(CCCCOc2ccccc2F)CC1`: 63.7% (active). As for `O=c1cc(CNc2ccc(S(=O)(=O)N3CCCC3)cc2)c2cc3c(cc2o1)CCC3`, the figure is 10.1%; as for `COc1ccc(-c2nc3n(c2NC(C)(C)C)CCNC3)cc1`, 0.05%. Consider `CN(C)/N=C/C=C1\CCC/C(=C\c2ccc([N+](=O)[O-])cc2)C1=O`, for which the inhibition is -2.41%.

`Cc1ccc2[nH]c3nc(N/N=C/c4ccc(N(C)C)cc4)nnc3c2c1`: the inhibition was 15.6%.

Regarding `Cc1ccc(NC(=O)Cn2ccsc2=N)cc1F`, the inhibition is 6.14%. Next, `COc1cc(CN2CCN(c3ccccn3)CC2)cc(OC)c1O`: 19.3%; `CCOC(=O)c1ccc(N2CCN(c3ccc(F)cc3)CC2)c(NC(=O)Nc2ccc(OC)cc2OC)c1`: -1.5%; `COc1ccccc1NC(=O)Cn1cnc2sc(C(=O)O)c(C)c2c1=O`: -5%. Take `CCOc1cccc2c1N[C@@H](c1ccc(C(=O)O)cc1)[C@H]1CC=C[C@@H]21`: the inhibition is 65.3% (active).

For the compound `COc1cc(CN2CCN(c3nccn3C)CC2)cc(OC)c1`, the inhibition was 8.7%.

As for `c1ccc(CNc2cc(N3CCc4ccccc4C3)ncn2)cc1`, the inhibition is -8.87%. Next, `Cc1cccc(Nc2nc(=O)[nH]nc2C)c1`: 13.2%; `CCn1cc(C(=O)N[C@H](C)Cn2nnc3ccccc32)c(=O)c2ccc(C)nc21`: 0.5%.

With `C=CCOc1ccc(C2Nc3ccccc3-c3nnc(SC)nc3O2)cc1` (stereo unspecified), the inhibition was 3.95%. Next, `C/C(N)=C(/C#N)C(=O)COC(=O)c1c2c(nc3ccccc13)/C(=C/c1ccco1)CC2`: 81.7% (active); `Cc1ccc(OCCN2CCNCC2)cc1C`: 9.7%; `N#CC1=C(N)N(c2sc3c(c2C#N)CCCC3)C2=C(C(=O)CCC2)C1c1ccc(Br)s1` (stereo unspecified): 13.4%. Turning to `C[n+]1ccc(C(=O)N/N=C/c2ccc(Cl)cc2Cl)cc1`, the inhibition is 0.41%. Next, `Cc1nc(Nc2ccncc2)cc(-c2ccc(F)cc2)n1`: 0.1%; `COc1ccc(CCCOC(Cn2ccnc2)c2ccc(OC)cc2)cc1` (stereo unspecified): -16.1% and 0.54%; `CCOc1ccccc1N1CCN(Cc2cc(OC)c(O)c([N+](=O)[O-])c2)CC1`: 55.2% (active). Next, `COc1ccc(/C=C/c2cc[n+](C)cc2)c(OC)c1`: -10.4%; `O=C(O)CCC(C(=O)O)N1C(=O)/C(=C\c2ccco2)SC1=S` (stereo unspecified): 62.6% (active); `Cc1cncn(CC(=O)NCCOc2ccccc2)c1=O`: -1.97%. On to `CCOC(=O)C1CCN(c2nc(-c3cccc(C)c3)nc3ccccc23)CC1`, for which the inhibition is 0.58%.

For `CCN(CC)CCNC(=O)c1sc2ncn(Cc3ccccc3F)c(=O)c2c1C`, the inhibition is -7.31%.

Consider `CC(=O)c1ccc(OCC(=O)N2CCOCC2)cc1`, for which the inhibition is -0.62%.

As to `CCCS(=O)(=O)N1CCN(c2ccc(C)nn2)CC1`, the inhibition is 1.44%. As for `CC1CN(CCOc2ccc(Cl)c3ccccc23)CC(C)O1` (stereo unspecified), the figure is 27.1%; as for `COc1ccccc1C1CN(Cc2ccc(NC(C)=O)s2)Cc2ccccc2O1` (stereo unspecified), 1.08%; as for `CCSc1ccccc1C(=O)N1CCN(c2ccc(-c3ccccn3)nn2)CC1`, 121% (active). On to `COc1ccc(NC(=O)CN2CCN(S(=O)(=O)c3cc(Cl)ccc3OC)CC2)c(OC)c1`, for which the inhibition was 6.53%. As for `Cn1c(=O)oc2cc(S(=O)(=O)N3CCC(C(=O)NC(C)(C)C)CC3)ccc21`, the figure is 70.2% (active). Turning to `CC(C(=O)O)N1C(=O)S/C(=C\c2ccccc2)C1=O` (stereo unspecified), the inhibition is 8.38%. As for `COc1ccc(-n2nc(C(=O)N3CCC(C(N)=O)CC3)c3ccccc3c2=O)c(OC)c1`, the figure is 11.6%; as for `Cc1nn(C)c(C)c1NC(=O)Cn1nc2n(Cc3ccc(F)cc3)c3ccccc3n2c1=O`, 12.6%; as for `COc1ccc(OCCSc2nnc3nc(C)cc(C)n23)cc1`, 7.82%.

For `COc1ccc(C(=O)COC(=O)c2c3c(nc4ccccc24)CCCC3)cc1OC`, the inhibition is 0.37%.

As for `CCC1CN(Cc2ccccn2)Cc2ccc(Cl)cc2O1` (stereo unspecified), the inhibition was -11.7%.

On to `Cc1ccccc1NC(=O)NCCOc1cc(N2CCCC2)ncn1`, for which the inhibition was 63.9% (active). Next, `CC1CCC2C(=O)N(c3ccc(I)cc3)C(=O)C2C1` (stereo unspecified): 51.1% (active). Next, `CCN(CC)c1ccc(C2C3=C(CC(C)(C)CC3=O)Nc3ccccc3N2C(=O)Cc2ccccc2)cc1` (stereo unspecified): 2.82%; `CC(=O)N1C(=O)C(=O)c2cc(Cl)ccc21`: -11.3%. Turning to `CCOC(=O)C1=C(O)/C(=C\c2cccc(Cl)c2)N=C1C`, the inhibition is -3.89%.

As for `O=c1[nH]nc(SCc2cn3cc(Cl)ccc3n2)c(=O)[nH]1`, the inhibition was -5.72%. As for `Cc1ccc(N2C(=O)CN(S(C)(=O)=O)CC2(C)C(=O)NC2CCCC2)cc1C` (stereo unspecified), the figure is -2.11%; as for `CCOc1ccccc1N1CCN(CC2CC3C=CC2C3)CC1` (stereo unspecified), 4.32%; as for `CCOc1cccc(/C=N/NC(=O)c2ccc(C)nc2)c1O`, 49.4%. With `O=C(CCc1nnc(-c2ccccc2)o1)NC1(c2ccccc2)CC1`, the inhibition was -2.49%.

Turning to `O=C(Cc1cccc(Cl)c1)NCc1ccccc1`, the inhibition is -1.38%. Next, `CNc1ccccc1C(=O)OCc1ccc([N+](=O)[O-])cc1Cl`: 12.5%; `CNC(=O)NC(=O)CSc1ncnc2sc(-c3ccccc3)cc12`: 9.51%.

Regarding `CCCCC(=O)NCc1ccc(F)cc1`, the inhibition is 56.8% (active).

Turning to `COc1ccc(Br)cc1CN1CCN(CCOCCO)CC1`, the inhibition is 66.6% (active).

`COc1ccc(C2=N/C(=C\c3ccco3)C(=O)O2)cc1OC`: the inhibition was 14.6%. Next, `CCc1ccc(NS(=O)(=O)c2ccc3c(c2)CCN3C(=O)C2CC2)cc1`: 2.16%.
